Most compounds without a hit are left out; they make up all but 1.2% or so of the library.
gsp antagonist – gsp mutant antagonism; Potency, µM (doses to about 76.9 µM), for inactives: at the highest dose activity change, negative = inhibition, usual class: inhibitors; 0.4% of 340,000 active; AID 624288; gsp-mutant cells, cAMP HTRF, 30 min; calls by dose curve; cell line not stated here;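 further: intracellular cAMP measured with PDE inhibitor Ro 20-1724 present during compound exposure; potency means the concentration at half of the fitted maximal effect; on the % scale 0 is the no-effect control and ±100 the full control effect; nearly all actives have a fitted effect of over 65% in size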
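Measurement of cellular cAMP by homogeneous time-resolved fluorescence following a 30 min compound exposure at 37C. The PDE inhibitor […] was present throughout; the assay buffer was DPBS with 0.05% BSA and 0.005% Tween 20.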
gsp ag – activates gsp, the McCune-Albright syndrome mutation; gsp mutant cells, cAMP HTRF, 30 min; Potency, µM (titrated, usually from 76.9 µM), inactives show at the highest dose activation (cAMP increase), usual class: activators; 0.13% of 340,000 active; active means well fitted activation curve with a large enough effect; inconclusive means small, poorly fitted or top-dose-only effect, or another doubt; inactive means no such curve, though single readings can be large or run the other way; cell line not stated here;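 further: phosphodiesterase inhibitor Ro 20-1724 added with compounds to block cAMP breakdown; potency means the concentration at half of the fitted maximal effect; nearly all actives have a fitted effect of over 60% in size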
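Cells in DMEM/10% FBS with G418 were pretreated with compounds in DMSO plus […] (300 uM stock) for 30 min at 37C. cAMP was measured by HTRF (cAMP-d2 plus anti-cAMP antibody-K) after 30 min at room temperature.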
pAkt inh – blocks phosphorylation of Akt; AID 651550; Neuro2A IGF-stimulated pAkt S473 HTRF, 20 min; hits give low values; activity change, % for hits at 50 µM; 0.32% of 360,000 active; in the data active means activity change below about -80%; inconclusive means mostly about -51% to -80%; further: on the % scale 0 is the no-effect control and ±100 the full control effect
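Neuro2A cells (4,500/well, DMEM with 0.5% FBS) were treated with compound at a single 50 µM final concentration, stimulated with 6 nM IGF for 20 min at 37 °C, and lysed. Phospho-Akt Ser473 was read by HTRF as 665/615 ratio ×10^4.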
RXFP1 antagonist – RXFP1 (human) relaxin receptor antagonism. AID 1259400. HEK293-RXFP1, relaxin-stimulated cAMP HTRF, 30 min; hits give low values. Q9HBX9. 0.59% of 350,000 active. activity change, negative = inhibition, % at 57.5 µM;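 active means activity change of -60% or lower, but not beyond a set lower limit; inconclusive means change between -60% and -40%, or beyond the set limit; inactive means change above -40%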; further: on the % scale 0 is the no-effect control and ±100 the full control effect
Target sequence (Q9HBX9 whole entry, looked up): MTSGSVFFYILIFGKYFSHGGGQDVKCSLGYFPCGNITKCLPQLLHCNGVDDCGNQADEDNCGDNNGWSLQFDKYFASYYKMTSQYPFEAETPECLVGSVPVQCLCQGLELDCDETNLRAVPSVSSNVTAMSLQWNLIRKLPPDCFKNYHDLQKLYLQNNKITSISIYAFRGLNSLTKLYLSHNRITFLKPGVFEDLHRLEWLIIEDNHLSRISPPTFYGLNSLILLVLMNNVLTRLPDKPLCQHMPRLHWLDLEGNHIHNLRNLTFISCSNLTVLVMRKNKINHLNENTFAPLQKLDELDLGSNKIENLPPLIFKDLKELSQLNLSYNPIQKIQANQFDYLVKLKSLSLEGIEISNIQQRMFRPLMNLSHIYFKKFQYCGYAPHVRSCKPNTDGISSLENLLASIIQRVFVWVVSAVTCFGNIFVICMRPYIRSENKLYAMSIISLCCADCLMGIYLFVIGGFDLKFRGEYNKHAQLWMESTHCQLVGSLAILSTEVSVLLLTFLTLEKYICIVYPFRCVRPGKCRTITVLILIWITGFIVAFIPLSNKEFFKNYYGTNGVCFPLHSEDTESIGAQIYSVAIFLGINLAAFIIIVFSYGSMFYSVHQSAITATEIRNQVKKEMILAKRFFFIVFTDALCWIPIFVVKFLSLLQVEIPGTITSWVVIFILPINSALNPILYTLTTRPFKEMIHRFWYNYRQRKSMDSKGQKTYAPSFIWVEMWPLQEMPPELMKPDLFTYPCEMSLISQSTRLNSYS
RXFP1 ag – activates the human relaxin receptor RXFP1; HEK293T-RXFP1 cAMP TR-FRET, 30 min; response scale: percent of porcine relaxin response, buffer zero; Potency, µM (doses to about 57.5 µM), inactives show at the highest dose activation, most hits filed as activators; 0.3% of 370,000 active; AID 2676; active means well fitted activation curve with a large enough effect; inconclusive means small, poorly fitted or top-dose-only effect; further: potency means the concentration at half of the fitted maximal effect; on the % scale 0 is the no-effect control and ±100 the full control effect; nearly all actives have a fitted effect of over 60% in size
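HEK293 cells stably expressing RXFP1, treated 30 min at 37C with compounds plus PDE4 inhibitor Ro 20174; cAMP measured by HTRF TR-FRET. Normalized to buffer and 29 nM porcine relaxin; EC50 by Hill fit.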
Active calls of the source: *; i = inactive; ? = inconclusive; . = not tested or not shown; [ ] = remark or other dose.

SMILES	gsp antagonist	gsp ag	pAkt inh	RXFP1 antagonist	RXFP1 ag
COc1ccc(/C=C/C(=O)NNC(=O)c2cc(C)oc2C)cc1	5%	-1%[15.4 µM]	i	-62*	3%
O=S(=O)(NCC1CC1)c1cccc(S(=O)(=O)N2CCCC2)c1	5%	-4%	-112%*	-1	0%
Cc1cccc(NC(=O)CSc2c3c(nc4ccccc24)CCC3)n1	-3%	?	i	-2	2%
CCC[C@@H](NS(=O)(=O)c1ccc(C)cc1)C(=O)Oc1ccc2c3c(c(=O)oc2c1)CCC3	28µM*	?	i	2	0%
CCN1N=C(c2ccccc2)Cn2c1nc1ccccc12	5%	4%	-107%*	4	7%
Oc1ccc(/C=N/N(Cc2ccccc2)c2ccccc2)c(O)c1O	8%	3%[15.4 µM]	i	-92*	-1%
O=C1c2ccsc2SCCN1Cc1ccc(Cl)cc1	-6%[15.4 µM]	-18%	-124%*	2	2%
N#C/C(=N\Nc1cccc(C(F)(F)F)c1)C(=O)c1csc(-c2cccnc2)n1	25µM*	-11%	i	.	6%
CCCCc1c(O)nc(SCC(=O)N2CCOCC2)n(-c2ccccc2OC)c1=O	7%	?	i	-14	-1%
CC1(C(=O)N/N=C/c2c(F)c(F)c(F)c(F)c2F)CC1(Cl)Cl (configuration not stated)	-18%	-5%	i	-68*	.
Cc1ccc(CNC(=O)CCc2nnc3ccc(N4CCC5(CC4)OCCO5)nn23)cc1	4%	?	.	16	18µM*
COC(=O)c1ccccc1NC(=O)CCS(=O)(=O)c1nc(-c2ccc3c(c2)OCO3)cc(C(F)(F)F)n1	.	.	.	-63*	11%
Cc1nn(CCCC(=O)NCCc2ccc(Cl)cc2)c(=O)c2c1sc1ccccc12	.	.	.	-33	3%
Cc1cccc(C)c1OCC(=O)N(Cc1ccco1)Cc1ccco1	.	.	.	-34	0%
Cc1ccc2c(=O)n3c(nc2c1)C(C)NC(=O)c1cccnc1-3 (configuration not stated)	.	32µM*	i	3	.
COc1ccc(NC(=O)/C(C#N)=C\c2ccc(-c3cc(C(=O)O)ccc3C)o2)cc1	45µM*	-24%	i	-1	0%
CC1C/C(=C/c2ccccn2)C(=O)/C(=C/c2ccccn2)C1 (configuration not stated)	-18%	0%[15.4 µM]	i	-75*	0%
C=CCNC(=O)C1CCN(S(=O)(=O)c2ccccc2)CC1	-1%	21%	-95%*	3	1%
Cc1ccc(-c2nc(NCc3cccnc3)c3ccccc3n2)cc1	35µM*	-7%	i	-21	-1%
Cn1cc(CN(C(=O)Nc2ccccc2)C2CCCCC2)c2ccccc21	.	.	.	.	1%
Fc1ccccc1CN1CCCCCCC1	1%	?	-104%*	-14	-2%
COc1ccc(Cc2nnc(Nc3ccc(C)cc3C)[nH]c2=O)cc1	-17%	3%	-122%*	-7	0%
CC(C)Cc1ccc(C(C)C(=O)OCc2ccccn2)cc1 (configuration not stated)	.	.	.	-32	.
CC(=O)Nc1ccc(NC(=O)[C@@H]2CCCN2S(=O)(=O)c2ccc3c(c2)OCCO3)cc1	6%	-12%[15.4 µM]	i	-8	-1%
CCOc1ccc(NC(=O)Cn2c(=O)c(CNc3ccc(CC)cc3)cc3cc4c(cc32)OCO4)cc1	.	.	.	.	1%
SMILES	gsp antagonist	gsp ag	pAkt inh	RXFP1 antagonist	RXFP1 ag
CCOc1ccc(-c2nnc(SCC(=O)NC3CCCCC3)nc2-c2ccc(OCC)c(OC)c2)cc1OC	.	.	.	-34	2%
CCc1cccc(NC(=O)C2CCCN2S(=O)(=O)c2ccc3nc(-c4ccccc4)[nH]c3c2)c1 (configuration not stated)	.	.	.	-23	3%
COc1ccccc1Nc1c2c(nc3ccc(NC(=O)c4cccc(F)c4)cc13)CCCC2	.	.	.	-75*	-1%
Cc1cc(C)cc(NC(=O)CN2CCc3cc4c(cc3C2C)OCCCO4)c1 (configuration not stated)	-13%	0%	i	-62*	1%
COc1ccc(OC)c(NC(=O)c2cc3oc4ccccc4c3cc2O)c1	?	32µM*	i	-10	29%
Oc1cc(Nc2ccc(N3CCCCC3)cc2)cc2cccnc12	.	.	.	.	1%
COC(=O)c1c(C)nsc1NC(=O)Oc1ccccc1	8%	4.5µM*	i	15	3%
COc1cccc(CNC(=O)c2ccc3c(c2)N(C)C(=O)C2CCCCN32)c1 (configuration not stated)	.	.	.	0	1%
O=[N+]([O-])c1cc(Cc2ccccc2)cc(C=Nc2ccc(N3CCOCC3)cc2)c1O	-26%	1%	i	-75*	-1%
COCCNC(=O)CN(c1ccc(C)cc1)S(=O)(=O)c1ccccc1	3%	-1%	.	-6	-1%
Cc1ccccc1CNC(=O)Cc1csc2ccccc12	.	.	.	-4	1%
CCOC(=O)CSc1nc2sc3c(c2c(=O)n1Cc1ccccc1)CCC(C(C)(C)C)C3 (configuration not stated)	.	.	.	.	0%
Cc1ccc(C(=O)c2sc(Nc3ccccc3)c(S(=O)(=O)c3ccccc3)c2N)c(C)c1	.	.	.	.	6%
CCOC(=O)c1sc(=NC(=O)c2cccs2)n(C)c1C	-1%	-10%[15.4 µM]	i	-13	28µM*
COc1ccc(S(=O)(=O)NCCc2csc(-c3cccc(F)c3)n2)cc1OC	.	.	.	-9	0%
CCCCCOC(=O)C1=C(C)N(C)C(=O)NC1c1cc(Br)c(O)c(OC)c1 (configuration not stated)	7.1µM*	4%	i	0	1%
CCOc1ccccc1N(CC(=O)Nc1ccc(S(=O)(=O)N2CCOCC2)cc1)S(=O)(=O)c1ccccc1	?	-3%	-127%*	-1	-1%
CCc1ccc(CNC(=O)CN2C(=O)CSc3c2c(C)nn3-c2ccccc2)cc1	.	.	.	.	-1%
O=C(NC(=S)N1CCCc2ccccc21)c1ccccc1	-23%	-1%	-114%*	-1	1%
CN1/C(=C\C(=O)c2cccnc2)C(C)(C)c2ccccc21	-6%	-28%	i	-23	-1%
Cc1ccc(CSc2nc3cccnc3n2Cc2nc(-c3ccccc3F)oc2C)cc1	.	.	.	11	6%
